GLD-1 RNA inh – GLD-1/TGE RNA complex disruptors, primary screen, biochemical, fluorescence polarization. purified GLD-1 + fluorescein TGE RNA. inhibition, % at 5.96 µM. 320,000 tested, 0.44% active. Female germline-specific tumor suppressor gld-1 (Caenorhabditis elegans), Q17339. AID 2280, 2010;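 active = percent inhibition above a per-plate cutoff, the plate mean of test compounds plus 3 SD, cut at about 30% in these data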
Target sequence (Q17339 whole entry, looked up): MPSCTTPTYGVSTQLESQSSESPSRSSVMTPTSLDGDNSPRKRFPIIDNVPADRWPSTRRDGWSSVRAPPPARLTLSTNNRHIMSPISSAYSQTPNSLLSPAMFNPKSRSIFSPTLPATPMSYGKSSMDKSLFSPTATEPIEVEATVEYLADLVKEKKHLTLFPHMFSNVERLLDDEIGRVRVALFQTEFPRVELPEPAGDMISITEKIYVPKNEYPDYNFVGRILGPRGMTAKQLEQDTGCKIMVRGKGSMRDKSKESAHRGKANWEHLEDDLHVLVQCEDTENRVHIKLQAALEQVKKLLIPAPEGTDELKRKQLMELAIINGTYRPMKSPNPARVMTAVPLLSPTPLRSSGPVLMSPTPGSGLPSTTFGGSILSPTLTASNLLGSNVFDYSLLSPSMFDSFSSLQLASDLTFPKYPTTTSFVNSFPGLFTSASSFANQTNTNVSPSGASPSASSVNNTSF
MCL1 BIM primary – inhibitors of MCL1 binding to BIM-BH3, primary screen, biochemical, fluorescence polarization | GST-MCL1 / FITC-Bim-BH3 fluorescence polarization | AID 2057, 2009 | inhibition, % at 10.9 µM | 320,000 tested, 0.68% active;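 active = inhibition above the mean inhibition of all tested compounds plus 3 SD, set per campaign, cut at about 40% in these data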;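 also: higher means more loss of mP so more displacement of Bim peptide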
Bim-Mcl-1 – inhibitors of Bim peptide binding to Mcl-1, primary screen, biochemical, bead-based flow cytometry, multiplex; inhibition, % at 10 µM; Bim peptide-Mcl-1 binding; 190,000 tested, 0.1% active; Induced myeloid leukemia cell differentiation protein Mcl-1 (Homo sapiens), Q07820; AID 1009, 2008; in the data active = inhibition above about 40%
BCLXL inh – inhibitors of human Bcl-xL, primary screen, biochemical, fluorescence polarization, HTS | Bcl-2-like protein 1 (Homo sapiens), Q07817 | GST-Bcl-xL / FITC-Bim BH3 peptide fluorescence polarization | 320,000 tested, 0.7% active | inhibition, % at 10.9 µM | AID 2129, 2009;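 active = inhibition above the mean of all tested compounds plus 3 SD, cutoff set per campaign, cut at about 30% in these data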;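 also: inhibitors lower millipolarization by displacing the labeled peptide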
Target sequence (Q07817 whole entry, looked up): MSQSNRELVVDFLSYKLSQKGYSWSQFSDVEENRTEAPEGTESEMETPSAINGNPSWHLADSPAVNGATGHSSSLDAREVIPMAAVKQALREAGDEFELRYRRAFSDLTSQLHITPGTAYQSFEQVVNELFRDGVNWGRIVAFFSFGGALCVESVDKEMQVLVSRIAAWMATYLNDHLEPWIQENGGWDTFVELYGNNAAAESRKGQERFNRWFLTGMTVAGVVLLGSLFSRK
Mcl1-Noxa inh – Mcl-1/Noxa binding inhibitors, primary screen, biochemical, TR-FRET, 1536-well; Induced myeloid leukemia cell differentiation protein Mcl-1 (Homo sapiens), Q07820; TR-FRET Mcl-1/Noxa peptide binding, 2 h; inhibition, % at 21.7 µM; 220,000 tested, 1.5% active;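 active = compounds that cut the protein-peptide binding signal by more than 50% relative to plate controls in a single-dose test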;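 also: His-tagged Mcl-1 with rhodamine Noxa BH3 peptide and terbium anti-His antibody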
Mcl1 Bid PPI – Mcl-1/Bid binding inhibitors, primary screen, biochemical, TR-FRET, 1536-well | Induced myeloid leukemia cell differentiation protein Mcl-1 (Homo sapiens), Q07820 | TR-FRET Mcl-1/Bid-Dy647 peptide binding | inhibition, % at 21.7 µM | 220,000 tested, 0.97% active;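 active = compounds that cut the binding signal by more than half at the single screening dose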;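 also: His-tagged Mcl-1 with europium anti-His antibody binding Bid BH3 peptide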
BCLXL inh confirm – Bcl-xL inhibitors blocking Bim BH3 binding, confirmation, counter-screen for MCL1 inhibitor project, biochemical, fluorescence polarization; shares compounds with MCL1 BIM primary; inhibition, % at 10.9 µM; AID 2166, 2009; GST-Bcl-xL / FITC-Bim BH3 peptide FP binding; 1,700 tested, 54% active;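 active = inhibition above a cutoff equal to the mean inhibition of all tested compounds plus 3 SD, cut at about 30% in these data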
MCL1 BIM confirm – inhibitors of MCL1 binding to BIM-BH3, confirmation, biochemical, fluorescence polarization, triplicate; 1,700 tested, 61% active; AID 2168, 2009; shares compounds with MCL1 BIM primary; GST-MCL1 / FITC-Bim-BH3 fluorescence polarization; inhibition, % at 10.9 µM;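 active = inhibition above the average of all tested compounds plus 3 SD, cut at about 40% in these data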
GLD-1 TGE cf – GLD-1/TGE RNA binding inhibitors, retest, confirmation, biochemical, fluorescence polarization, triplicate | 550 tested, 10% active | inhibition, % at 5.96 µM | AID 2459, 2010 | GLD-1/FL-TGE RNA fluorescence polarization | shares compounds with GLD-1 RNA inh;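 active = average inhibition across triplicates above the hit cutoff set in the primary screen, cut at about 32% in these data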
Numbers stand for hits; . = inactive; / = no result given. An excerpt weighted towards active compounds, which were near 2.3% of everything screened.

SMILES	GLD-1 RNA inh	MCL1 BIM primary	Bim-Mcl-1	BCLXL inh	Mcl1-Noxa inh	Mcl1 Bid PPI	BCLXL inh confirm	MCL1 BIM confirm	GLD-1 TGE cf
CCCCn1c(N)c(NCCC)c(=O)[nH]c1=O	31	50	.	35	.	.	.	.	.
COC(=O)C(NC(=O)COc1ccccc1)(Nc1nc2c(s1)CCCC2)C(F)(F)F (stereo unspecified)	.	.	.	.	.	.	/	/	/
COCC(=O)Nc1ccc(N(C)C)cc1	.	.	.	.	.	.	/	/	/
C/C(=N\NC(=O)C1CC1c1ccccc1)c1cccs1 (stereo unspecified)	.	.	.	.	.	.	/	/	/
O=C1NC(=S)/C(=C\c2ccc(-c3ccccc3Cl)o2)S1	60	62	.	58	100	.	91	116	.
CCn1c(CSc2nccn2C)nc2cc(C(=O)O)ccc21	44.6	65.4	.	57.0	.	.	33.0	44.0	40.2
N#Cc1c(N)sc(=S)c2c1CCCCC2	56	113	.	87	71	.	62	76	.
CCN1C/C(=C/c2sccc2C)c2nc3ccccc3c(C(=O)O)c2C1	.	.	/	.	.	.	/	/	/
CC1=CC(C)(C)Nc2ccc(OC(=O)CN3C(=O)c4ccccc4C3=O)cc21	.	.	.	.	.	.	/	/	/
Cc1ccc(S(=O)(=O)c2nc(-c3ccccc3)oc2N2CCCC2)cc1	.	.	/	.	/	/	/	/	/
O=C(O)c1ccc(Cl)c2c1C1C=CCC1C(c1ccccn1)N2 (stereo unspecified)	38.8	115.2	.	85.1	88.9	56.0	57.7	82.5	.
CCCCn1c(N)c(N(CCOC)C(=O)c2ccc(Br)s2)c(=O)[nH]c1=O	.	.	/	.	/	/	/	/	/
O=C(C1CCC(=O)N(C2CCCCCC2)C1)N1CCN(c2ccccc2Cl)CC1 (stereo unspecified)	30.8	56.6	/	89.3	/	/	.	.	.
COc1cc(CNCc2cccs2)ccc1OCC(=O)NC(C)(C)C	.	.	.	.	.	.	/	/	/
Cc1ccc2nc3sc(C(=O)NCc4ccco4)c(N)c3cc2c1	.	.	.	.	.	.	/	/	/
COC(=O)c1c(-c2ccccc2Cl)noc1-c1cnc(N)nc1C(F)(F)F	.	.	/	.	.	.	/	/	/
COc1ccccc1/C=N/Nc1cc(C)nc(N2CCOCC2)n1	.	.	/	.	.	.	/	/	/
CCOC(=O)c1sc(=S)n(-c2ccc3c(c2)OCO3)c1N	49.4	48.8	.	106.3	.	.	.	.	.
O=C(Nc1ccc2nc(-c3ccco3)c(-c3ccco3)nc2c1)N1CCN(c2ccccn2)CC1	34	53	.	51	64	.	58	71	.
S=c1[nH]nc(-c2c[nH]c3ccccc23)o1	.	.	/	.	/	/	/	/	/
C#CCOC(=O)/C(=C/c1ccc(F)cc1)NC(C)=O	.	.	.	.	.	.	/	/	/
CN(C)CCCN1C(=O)c2cccc3c([N+](=O)[O-])ccc(c23)C1=O	48.0	77.1	.	75.6	.	.	91.9	124.9	.
Nc1ccc(O)c2c1C(=O)c1ccccc1C2=O	82	158	.	123	103	.	120	177	67
CCOC(=O)c1c2c3c(cccc3n(C)c1=O)C(=O)c1ccccc1-2	31.9	53.8	/	54.7	/	/	75.7	89.8	.
CN1Cc2c(N)cccc2C(c2ccccc2)C1 (stereo unspecified)	39	92	.	79	.	.	.	.	.
SMILES	GLD-1 RNA inh	MCL1 BIM primary	Bim-Mcl-1	BCLXL inh	Mcl1-Noxa inh	Mcl1 Bid PPI	BCLXL inh confirm	MCL1 BIM confirm	GLD-1 TGE cf
O=C1c2cccc3cc([N+](=O)[O-])cc(c23)C(=O)N1/N=C/c1ccc(O)cc1O	60	61	/	56	90	98	.	.	.
Cc1onc(-c2ccccc2Cl)c1C(=O)NCc1ccc2c(c1)cc(C)n2C	68	77	/	66	.	.	34	47	.
CCn1c(CSc2ncccn2)nnc1SCC(=O)N1CCc2ccccc21	36	103	.	99	.	.	.	.	.
Cc1ccc(NC(=O)CCN2CCN(C/C=C/c3ccccc3)CC2)cc1C	.	.	.	.	.	.	/	/	/
O=C(NCCN1CCOCC1)c1cc([N+](=O)[O-])ccc1Cl	.	.	/	.	/	/	/	/	/
CCOc1ccc(NC(=S)NCCN2CCN(Cc3ccccc3)CC2)cc1	.	.	.	.	.	.	/	/	/
CNc1ccccc(-c2ccc3ccccc3n2)c1=O	34.8	58.5	.	48.5	.	.	78.6	94.9	.
O=c1c(C(c2ccc(Br)cc2)c2c(O)nc3n(c2=O)CCCS3)c(O)nc2n1CCCS2	.	.	/	.	.	.	/	/	/
CCC1OC2(C)OC(=N)C1(C#N)C(C#N)(C#N)C2c1ccccc1 (stereo unspecified)	44	55	.	60	.	.	.	.	.
CCOC(=O)c1c(C)[nH]c(/C(C)=N/O)c1C	.	.	.	.	.	.	/	/	/
CCOC(=O)c1ccc(NC(=O)[C@@H](NC(N)=O)C(C)C)cc1	97.8	119.8	/	110.1	.	.	.	.	.
CCOC(=O)c1c(NC(=O)COC(=O)/C=C/c2ccccc2)sc(C(=O)NC)c1C	.	.	/	.	/	/	/	/	/
O=C(C1CCN(CCCc2ccccc2)CC1)N(CCc1ccccc1)Cc1ccccc1	.	.	.	.	.	.	/	/	/
CCN(CC)c1ccc(NC(=O)CN2CCN(CC(=O)Nc3ccccc3OC)CC2)cc1	.	.	/	.	/	/	/	/	/
COC(=O)c1c(C)c2c(C)cc3ccccn3c-2c1C(=O)OC	33.3	51.3	.	50.6	.	.	59.6	74.2	.
O=C1CCCC2=C1Sc1ccccc1N2	31	69	/	58	.	.	53	78	.
Cc1ccccc1N=C(N)Nc1ccccc1C	43	71	/	63	/	/	63	85	43
